Data reported in PubChem BioAssay AID618 (Sanford-Burnham Center for Chemical Genomics, 2007).
Screen size: about 87,000 compounds; about 540 (0.62%) were called active. The rule behind the calls is not given here. This excerpt belongs to a sample that is enriched for actives. Potency and affinity values are given separately.

Assay: inhibitors of MT1-MMP promoter transcription, cell-based, luciferase reporter, luminescence (AID 618);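 note: actives suppress MT1-MMP promoter-driven transcription so potencies describe inhibitors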
Details: MT1-MMP promoter luciferase reporter cells

outcome, inactive:
O=C1c2ccccc2C(=O)N1CCOCCN1C(=O)c2ccccc2C1=O
c1ccc(C2CC(c3ccccc3)n3ncnc3N2)cc1 (stereo not given)
COc1ccc(-c2nsc3c(N4CCN(S(=O)(=O)c5ccccc5)CC4)ncnc23)cc1
Cc1ccc(N=Cc2ccc(N(C)C)cc2)cc1
Cc1ccccc1OCC(=O)Nn1c(COc2ccccc2)nc2ccccc2c1=O
CCOc1ccc(Br)cc1S(=O)(=O)Nc1ccccc1N1CCOCC1
CCSc1nnc(-c2ccc(Cl)cc2Cl)o1
CC(=O)Nc1ccc(-c2nnn(CC(=O)c3ccccc3)n2)cc1Cl
Cc1cccc(C)c1NC(=O)Cn1c(CN2CCCCC2)nc2ccccc2c1=O
c1ccc(-c2noc(CSc3nnc(Cc4cccs4)n3-c3ccccc3)n2)cc1
Cc1cc(Cl)cc(C)c1OCCCCN1CCOCC1
O=C1N(Cc2ccccc2F)c2ccccc2C12OCCCO2
O=C(Nc1cc(C(F)(F)F)ccc1N1CCOCC1)c1c(F)c(F)c(F)c(F)c1F
c1ccc(-n2nnnc2SCc2ccccn2)cc1
COC(=O)c1ccc(Nc2nc(C)cc(C)n2)cc1
COc1ccccc1C(=O)Nc1ccc2c(c1)OCCO2
COc1ccccc1NC(=O)C1C2CCCCC21 (stereo not given)
Oc1ccc(Nc2nc(-c3ccc(O)cc3)cs2)cc1
O=C(NCC(c1cccs1)N1CCOCC1)c1ccco1 (stereo not given)
CCN1CCN(/C=N/c2nc(C)cs2)CC1
COc1ccc2cc(C#N)c(SCC(=O)N3CCCC3)nc2c1
CCCn1c(-c2ccc(OC)cc2)nc2c(=O)n(C)c(=O)[nH]c21
O=C(COc1ccc(CO)cc1)Nc1ccc(F)cc1
CCOC(=O)N1CCN(C(=O)c2ccc3nc(N4CCC(C)CC4)sc3c2)CC1
O=C(Cn1ncc2c(=O)oc3ccccc3c21)NCCN1CCN(c2ccccc2F)CC1
COc1cc(-c2nc3ccccc3s2)ccc1O
COc1ccccc1NC(=O)CSc1nnc(-c2ccccc2)o1
O=C(NCc1ccc2c(c1)OCO2)C1(S(=O)(=O)c2ccccc2)CC1
CCOc1nc(NC2CCCCC2)nc(NC(C)(C)C)n1
CCOC(=O)CC1=CC(C)(CC(=O)OCC)C(C#N)(C#N)C(N)=C1C#N (stereo not given)
O=C1C(=O)c2ccc(-c3ccccc3)cc2-c2ccccc21
Cc1cc(C)cc(NC(=O)CCn2ccnc2C)c1
Cc1ccc(SCc2nc(-c3ccccc3)no2)cc1
Cc1ncc(S(=O)(=O)c2ccc(Cl)cc2)c(-c2ccccc2)n1
COc1cccc(Cn2c(NCc3ccccn3)nc3c2c(=O)n(C)c(=O)n3C)c1
CC(=O)N(c1ccc(Cl)cc1)c1c[nH]c2ccccc12
CC(C)(C)NC(=O)CC(c1ccccc1)c1ccccc1O (stereo not given)
c1coc(-c2nnc(NC3=NCCC3)o2)c1
COc1cc(OC)cc(C(=O)Nc2nc3ccccc3[nH]2)c1
COc1cc(C(N)=O)ccc1OCc1ccccc1
COc1ccc(C)cc1S(=O)(=O)N1CCC(C(=O)NCCC2=CCCCC2)CC1
COc1cc(CN2CCN(S(=O)(=O)c3ccc(F)cc3)CC2)cc(OC)c1OC
O=C(Cn1cc2c(n1)CCCCC2)NC1CCCCCC1
CCCCCC(=O)N(O)C1CC(=O)N(c2ccccc2)C1=O (stereo not given)
CCOC(=O)CS(=O)(=O)c1nc(-c2ccccc2)cc(C(F)(F)F)n1
Cc1cccc(NC(=S)NNC(=O)CCn2nc(C)c([N+](=O)[O-])c2C)c1
COC(=O)c1nn(-c2c(C)n(C)n(-c3ccccc3)c2=O)cc1O
CSc1ccccc1C(=O)Nc1nccs1
COc1cccc(-c2nc3ccccc3s2)c1
CC1CCCc2sc3nc(N4CCN(CCO)CC4)n4ncnc4c3c21 (stereo not given)
COc1ccccc1NC(=S)NNC(=O)c1ccccc1
O=C(C1CCCN(Cc2ccccc2)C1)N1CCc2ccccc2C1 (stereo not given)
COc1ccccc1N1CCN(C(=O)CSc2nnc(NC(=O)c3ccco3)s2)CC1
CCN(CCCNC(=O)CN1C(=O)COc2ccccc21)c1ccccc1
COc1ccc(N/C=C\C(=O)c2ccc3c(c2)OCO3)cc1
Cc1nnc2ccc(N3CCN(C(=O)c4ccccc4)CC3)nn12
Nc1cc(=O)[nH]c(SCc2nc3ccccc3n2Cc2ccccc2)n1
Cn1c(-c2ccc(N)cc2)nc2ccccc21
COc1cccc(-c2cc(C(=O)N3CCCCCC3)no2)c1
COc1ccc(-c2ccc(-c3noc(-c4ccc(OC)c(OC)c4)n3)c(OC)n2)cc1
C=CCOC(=O)C1=C(C)NC(=O)NC1c1cn(-c2ccccc2)nc1-c1cccs1 (stereo not given)
Brc1ccc(-c2nc(-c3ccccc3)no2)o1
Nc1ccc(Oc2ccc([N+](=O)[O-])cc2[N+](=O)[O-])cc1
Cc1ccc(C)c(N2CCN(C(=O)c3ccc(CS(=O)(=O)c4ccccc4C)o3)CC2)c1
C=CCNc1ncnc2c1cnn2-c1cccc(C)c1
CCC(=O)N(Cc1ccc(S(N)(=O)=O)cc1)C1CC(=O)N(c2ccc(OC)cc2)C1=O (stereo not given)

outcome, active:
COCCn1c(C)cc(C(=O)CSc2nnc(C)s2)c1C
CN(C)c1ccc(/C=c2\sc3n(c2=O)CCCN=3)cc1
COc1ccc2[nH]c3nc(SC(C)C)nnc3c2c1
Cn1c(=NC(=O)CCl)sc2ccccc21
c1ccc(-c2cn3c4c(sc3n2)CCCC4)cc1
CCOC(=O)c1[nH]c(C)c(C(=O)N2CCc3ccccc32)c1C
CC(C)CCn1c(N)c(S(=O)(=O)c2cccs2)c2nc3ccccc3nc21
CCN1/C(=C/c2ccc3ccccc3[n+]2CC)C=Cc2ccccc21
COc1cc(C2C(C#N)=C(C)NC3=C2C(=O)c2ccccc23)cc(OC)c1OC (stereo not given)
